About 830 (0.38%) of roughly 220,000 compounds were called active.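 Rule for the calls: active = compound inhibiting the enzyme by more than half at any dose during confirmatory dose-response retesting; inconclusive = strong single-dose inhibitors picked by rank but not retested; inactive = the rest.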 These entries were drawn from the full list. Potency and affinity values are given separately.
target: Leucine aminopeptidase (Plasmodium falciparum (isolate 3D7)) (UniProt Q8IL11); assay: P. falciparum M17LAP inhibitors, primary screen, biochemical, fluorogenic H-Leu-NHMec substrate, 1536-well (AID 1619); settings: recombinant M17LAP, H-Leu-NHMec fluorogenic kinetic assay; at 30 µM; stronger effect = higher value;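 note: plate controls were full reaction with DMSO carrier for no effect and no enzyme background for full effect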
Sequence (Q8IL11 whole entry, looked up): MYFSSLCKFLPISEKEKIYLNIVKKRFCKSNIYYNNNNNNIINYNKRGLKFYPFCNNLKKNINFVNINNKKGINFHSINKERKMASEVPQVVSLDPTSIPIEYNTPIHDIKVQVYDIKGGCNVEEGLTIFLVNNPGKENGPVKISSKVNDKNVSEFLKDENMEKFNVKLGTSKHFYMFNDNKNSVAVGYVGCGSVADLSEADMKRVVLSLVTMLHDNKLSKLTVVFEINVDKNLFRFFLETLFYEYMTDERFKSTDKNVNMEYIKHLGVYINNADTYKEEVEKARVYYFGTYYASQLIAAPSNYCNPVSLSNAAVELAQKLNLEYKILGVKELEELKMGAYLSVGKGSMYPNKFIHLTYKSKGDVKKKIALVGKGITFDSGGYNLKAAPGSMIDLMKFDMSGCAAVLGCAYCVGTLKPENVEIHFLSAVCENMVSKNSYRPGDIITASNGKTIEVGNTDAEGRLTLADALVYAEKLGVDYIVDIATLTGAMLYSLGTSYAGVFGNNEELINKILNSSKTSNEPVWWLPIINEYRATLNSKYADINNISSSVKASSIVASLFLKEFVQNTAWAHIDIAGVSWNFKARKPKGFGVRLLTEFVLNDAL

inhibition, inactive:
CCOc1cc(/C=C2\SC(=Nc3ccc(F)cc3)N(c3ccc(F)cc3)C2=O)ccc1OCC(=O)O 42.8%
CCOc1ccc(C(=O)NCC(=O)N2CCc3ccccc3C2)cc1OCC -4.26%
COc1cccc(/C=C2/SC(=O)N(C)C2=O)c1OCc1ccc(C(=O)O)cc1 25.1%
COC(=O)COc1ccc(/C=C2/SC(=O)N(CC(=O)N3CCCC3)C2=O)cc1Br 14.7%
NC(=O)COc1ccccc1/C=C1/SC(=O)N(CC(=O)N2CCc3ccccc3C2)C1=O -2.36%
CCOc1c(Br)cc(/C=C2/SC(=O)N(CC(=O)N3CCCC3)C2=O)cc1OC -3.92%
COc1cc(/C=C2\SC(=Nc3ccc(F)cc3)N(c3ccc(F)cc3)C2=O)ccc1OCC(=O)O 38.3%
COC(=O)COc1cc(Br)c(/C=C2/SC(=O)N(CC(=O)N3CCCC3)C2=O)cc1OC 26.7%
COC(=O)c1cccc(NC(=O)Cc2nc(-c3ccccc3)sc2-c2ccc(C)cc2)c1 1.12%
COc1ccc(CN2CCN(C)CC2)cc1OCc1ccccc1 -2.4%
Cc1ccc(C(=O)N2CCSC2=S)cc1 8.96%
CCc1nc(Sc2nc(C)cc(C)n2)c2oc3ccccc3c2n1 -4.31%
CCOC(=O)c1ccc(S(=O)(=O)NNC(=O)COc2ccccc2C)cc1 -5.37%
O=C(CSc1nnc(CN2CCCCCC2=O)n1-c1ccccn1)NCC(F)(F)F -5.65%
C/C(=C\c1ccccc1)CN1CCC(C(=O)N2CCC(C)CC2)CC1 1.41%
COCCSc1nnc(NC(=O)c2ccc([N+](=O)[O-])cc2)s1 -6.15%
COCc1nnc(NC(=O)c2cc(C(=O)OC)cc([N+](=O)[O-])c2)s1 6.44%
CCc1nn(-c2ccccc2)c(N)c1-c1ccc(OC)c(OC)c1 1.87%
O=[N+]([O-])c1ccc(/C=C/c2ccc3cccc([N+](=O)[O-])c3n2)cc1 -6.24%
COC(=O)c1ccc(/C=C/c2ccc3cccc(OC)c3n2)cc1 0.52%
COc1cc(/C=C/c2ccc3cccc([N+](=O)[O-])c3n2)ccc1OCC(=O)O 20.7%
CSc1ccc(/C=C/c2ccc3cccc(O)c3n2)cc1 14.9%
CCCn1nnc(NC(=O)c2ccco2)n1 -183%
CCC(C)n1c(SCC(=O)NC(=O)Nc2ccc3c(c2)OCCO3)nc2ccccc2c1=O (centres undefined) -1.6%
CCOC(=O)c1cn2nc(Oc3ccc(OC)cc3)ccc2n1 9.2%
CCCCCOC(=O)NC1CCS(=O)(=O)C1 (centres undefined) -3.96%
CCOC(=O)C1(CCSC)NC(c2ccco2)C2C(=O)N(CC)C(=O)C21 (centres undefined) 5.79%
CCC(=O)NCCc1c[nH]c2ccccc12 -4.01%
CC(C)C(=O)NCCc1c[nH]c2ccccc12 3.48%
CSc1n[nH]c(=O)n1-c1ccc(Cl)cc1 -4.84%
Cc1sc(NC(=O)c2ccc(Cl)s2)c(C(N)=O)c1C -3.24%
O=[N+]([O-])c1ccc(Sc2ccccn2)nc1 6.7%
O=[N+]([O-])c1ccc(Sc2ccccc2)nc1 -3.15%
Cc1ccc2oc(=O)c3cnn(CC(=O)NCCc4ccsc4)c3c2c1 11.8%
CCOC(=O)Cn1nnnc1CN(Cc1ccc(OC)cc1)Cc1cc2cc(CC)ccc2[nH]c1=O 7.13%
CCc1cccc2c(=O)c(C(=O)N3CCCCCC3)c[nH]c12 3.21%
CCN1CCc2c(OCC(=O)N3CCCc4ccccc43)cccc2C1=O 0.37%
COC(=O)c1c(NC(=O)/C=C/C(=O)O)sc(C)c1-c1ccc(C(C)C)cc1 15.5%
CC(C)=C1C2CCC1C(C(=O)Nc1sc(C)c(-c3ccc(C(C)C)cc3)c1C(N)=O)C2C(=O)O (centres undefined) -4%
CCc1ccc(-c2c(C)sc(NC(C)=O)c2C(N)=O)cc1 41.9%
Cc1sc(NC(=O)/C=C/C(=O)O)c(C(N)=O)c1-c1ccc(C(C)(C)C)cc1 21.9%
Cc1sc(NC(=O)C2CCCCC2C(=O)O)c(C(N)=O)c1C (centres undefined) 45%
CCc1c(C)sc(NC(=O)C2CCCCC2C(=O)O)c1C(N)=O (centres undefined) 50.6%
Cc1sc(NC(=O)CCC(=O)O)c(C(N)=O)c1-c1ccccc1 18%
Cc1sc(NC(=O)C2C3CCC(C3)C2C(=O)O)c(C(N)=O)c1-c1ccc(C(C)(C)C)cc1 (centres undefined) 39.7%
COc1ccccc1-c1n[nH]c(=S)n1N -6.79%
COC(=O)/C(=C/c1ccccc1)NC(=O)c1ccco1 0.48%
COC(=O)c1ccc(CN2CCN(Cc3ccc(F)cc3)C(CCO)C2)cc1 (centres undefined) -9.03%
Cc1ccc(NC(=O)C(CC(C)C)NC(=O)C2CCC(C)CC2)nc1 (centres undefined) -1.65%
CC(C)NC(=O)COC(=O)c1ccc(Cl)c(S(=O)(=O)N2CCCC2)c1 4.58%
Cc1ccc2cc(CCNC(=O)c3ccco3)c(=O)[nH]c2c1C -13.9%
O=C(CCC(=O)NNC(=O)COc1ccccc1)NCc1ccccc1 -10.8%
CC(=O)C1=C(O)C(=O)N(CCCO)C1c1ccccc1 (centres undefined) 27.1%
O=C(c1ccc(S(=O)(=O)N2CCCCC2)cc1)N(c1ccccn1)C1CCCCC1 0.89%
O=[N+]([O-])c1ccc(N2CCCC2)cc1NC(c1ccccc1)c1ccccc1 8.49%
CCOc1ccc(NC(=O)C(=O)N/N=C\c2ccc(CNS(=O)(=O)c3ccccc3)o2)cc1 0.49%
O=Cc1cc(N=Nc2ccccc2Cl)ccc1O 40.2%
O=C1CCCC(O)=C1N=Nc1cccc(C(=O)O)c1 46.3%
O=C(NC1CCCCC1)c1sc(=S)n2c1[nH]c(=O)c1ccccc12 24.2%
CCCCCNC(=O)c1ccc2c(=O)[nH]c3c(C(=O)NCC4CCCO4)sc(=S)n3c2c1 (centres undefined) 53.8%
Cc1ccc(CNC(=O)c2ccc3c(=O)[nH]c4c(C(=O)NCC5CCCO5)sc(=S)n4c3c2)cc1 (centres undefined) 1.99%
O=C(NCc1ccccc1)c1sc(=S)n2c1[nH]c(=O)c1ccccc12 27.9%
Cc1ccc(Nc2nc(N)nc(CSc3nnc(-c4ccncc4)o3)n2)cc1 -3.96%
O=c1cc(C(Cl)(Cl)Cl)oc2c1ccc1ccccc12 -3.47%
CC(=O)C1=C(O)C(=O)N(c2ccc(S(N)(=O)=O)cc2)C1c1ccc([N+](=O)[O-])cc1 (centres undefined) 23%
Cc1ccc(N2CC(=O)Nc3c(oc4nc(-c5ccccc5)cc(C)c34)C2=O)cc1 -16.6%
COC(=O)CSc1[nH]c(=O)cc(C)c1C#N 0.03%
CCOC(=O)CSc1[nH]c(=O)cc(C)c1C#N 17%
Cc1cc(=O)[nH]c(SCC(=O)c2ccccc2)c1C#N 16.9%
Cc1cc(=O)[nH]c(SCC(=O)O)c1C#N 2.48%
CCOC(=O)NC(=O)C(=CNc1ccccc1OC)C(=O)NC(=O)OCC 22.1%
O=[N+]([O-])c1ccc([C@H](O)[C@H](CO)N=Cc2ccccc2O)cc1 3.71%
CCNC(=O)CC1C(=O)N(c2ccccc2)C(=O)N1Cc1ccc(OC)cc1 (centres undefined) -7.36%
Cc1c(-c2nnc(-c3ccc(C(F)(F)F)cc3)o2)cnn1-c1ccccc1 -4.2%
CC(=C\c1ccccc1)/C=C1/SC(=O)N(CCCC(=O)Nc2ccc(C(=O)O)cc2)C1=O 52.8%
CC(/C=C1\SC(=S)N(CC(=O)O)C1=O)=C\c1ccccc1 19.7%
CC(=O)Nc1sc2c(c1C#N)CCC(C)C2 (centres undefined) -3.55%
CCCC1CCc2c(sc(NC(=O)OCC)c2C#N)C1 (centres undefined) -10%
CN1CCN(CC(=O)Nc2sc3c(c2C#N)CCC(C(C)(C)C)C3)CC1 (centres undefined) -2.54%
Cc1cc(C(=O)Nc2sc3c(c2C#N)CCC(C(C)(C)C)C3)no1 (centres undefined) -3.46%
CCCn1ncc(CN2CCN(Cc3ccsc3)C(CCO)C2)c1C (centres undefined) -4.96%
Cc1ccc(Nc2ccc(-n3ccnc3)nn2)cc1C 1.15%
CCCCNC(=O)N1CCN(C(=O)C2CCCO2)CC1 (centres undefined) -0.24%
C=C(C)COc1ccc2oc(C)c(C(=O)OCCOC)c2c1 -2.33%
CCCCOc1ccc(N(CC(=O)NCC2CCCO2)C(=O)CCC(=O)Nc2nccs2)cc1 (centres undefined) -11.6%
CCOc1ccc(NC(=O)C2CC(=O)NC(N3CCc4ccccc43)=N2)cc1 (centres undefined) 13.4%
O=C(CSc1nccc(=O)[nH]1)Nc1ccc(F)c([N+](=O)[O-])c1 31.4%
CCC(=O)Nc1ccc(Br)c(Cl)c1 -2.61%
CCn1c2ccccc2c2cc(NC(=O)CC(C)=O)ccc21 -12.3%
CCCC(=O)Nc1ccc2c(c1)c1ccccc1n2CC -0.99%
O=C(CSc1nccc(-c2cccs2)n1)Nc1ccc(F)c(Cl)c1 8.92%
Nc1cc(=O)[nH]c(SCC(=O)Nc2ccc(F)c(Cl)c2)n1 45.2%
CN(C)S(=O)(=O)c1cccc(NC(=S)NCCCn2ccnc2)c1 2.61%
Cn1nnc2cc(C(=O)N3CCC(c4ccccc4)C3)ccc21 (centres undefined) 9.75%
